Bioassay records (PubChem BioAssay)
HER2 expr 66K: inhibitors of human Her2 kinase expression | P04626 | SKBR-3 HER2 protein level, AlphaScreen, 18-24 h; active compounds read low | HER2 level % of control, % at 10 µM | 65,000 compounds, 0.69% hits;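 active means HER2 level under 5% of the carrier-only control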;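 further: lower value means stronger loss of Her2 protein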
Hsp90 inh: displaces geldanamycin probe from tumor Hsp90 | NCI-N417 lysate Hsp90, Cy3B-geldanamycin FP displacement | P07900 | AID 429 | inhibition, % at 30 µM | 64,000 compounds, 0.35% hits;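 active means inhibition above 50%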
SKBR3 24h inh: SK-BR-3 proliferation inhibitors | SK-BR-3 viability, CellTiter-Glo ATP luminescence, 24 h; active compounds read low | viability, % at 10 µM | 41,000 compounds, 0.47% hits | AID 847;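 active means viability at or below the median of all test compounds minus 3 SD, in both replicates if run twice, cut at about 45% in these data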
Cdc25B block: human M-phase inducer phosphatase 2 inhibition | 65,000 compounds, 0.1% hits | inhibition, %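 (compounds tested at 10 µM final in the well)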 | recombinant Cdc25B, OMFP fluorescence Ex485/Em525 | AID 368 | P30305; in the data active means inhibition above about 50%
Target sequence (P30305 whole entry, looked up): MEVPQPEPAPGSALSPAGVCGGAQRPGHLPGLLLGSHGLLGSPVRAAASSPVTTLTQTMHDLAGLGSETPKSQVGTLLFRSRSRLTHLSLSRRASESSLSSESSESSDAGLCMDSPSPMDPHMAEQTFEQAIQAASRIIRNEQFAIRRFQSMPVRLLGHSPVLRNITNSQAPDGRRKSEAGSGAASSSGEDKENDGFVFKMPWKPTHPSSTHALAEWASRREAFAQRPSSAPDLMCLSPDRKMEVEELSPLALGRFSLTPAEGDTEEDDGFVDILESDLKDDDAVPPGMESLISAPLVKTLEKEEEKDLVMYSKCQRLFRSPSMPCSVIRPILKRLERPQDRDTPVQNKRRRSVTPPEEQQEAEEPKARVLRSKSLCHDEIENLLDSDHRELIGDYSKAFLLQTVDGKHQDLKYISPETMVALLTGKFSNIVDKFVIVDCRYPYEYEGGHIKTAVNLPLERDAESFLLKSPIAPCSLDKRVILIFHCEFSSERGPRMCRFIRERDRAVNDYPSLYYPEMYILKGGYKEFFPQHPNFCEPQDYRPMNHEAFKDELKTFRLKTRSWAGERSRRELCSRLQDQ
DUSP1 inh: inhibitors of human MKP-1 phosphatase; inhibition, %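 (compounds tested at a single concentration somewhere between 10 and 100 µM)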; 65,000 compounds, 0.15% hits; P28562; recombinant MKP-1, OMFP hydrolysis fluorescence;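 active means inhibition above about 50%, limit read from the data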
Of the large screens only hits and unclear results are named; the others gave an inactive call. Sampled rows, rich in hits. Any-hit rate of the full collection: about 1.5%.

CCN(CC)CCCNc1cc(OC)cc2ccc(OC)nc12	Hsp90 inh 67 (no result: HER2 expr 66K, SKBR3 24h inh, Cdc25B block, DUSP1 inh)
Cc1ccccc1-n1nc2c(c1NC(=O)c1cc3ccccc3oc1=O)CS(=O)C2 (stereo unspecified)	none
COc1cc(-c2nc(-c3ccc(NC(=O)c4ccc5c(c4)OCO5)cc3)no2)cc(OC)c1OC	HER2 expr 66K -3.3, SKBR3 24h inh inconclusive
O=C(CCCn1c(=O)[nH]c2ccccc2c1=O)NC1CCCCCC1	none (no result: SKBR3 24h inh)
CCn1c(SCC(=O)N2c3ccccc3CCc3ccccc32)nc2c1c(=O)n(C)c(=O)n2C	HER2 expr 66K -3.2 (no result: SKBR3 24h inh)
COc1cccc(-n2c(SCC(N)=O)nnc2-c2ccncc2)c1	none
COc1ccc(Br)cc1C1NC(=O)c2c(sc3c2CCN(C)C3)N1 (stereo unspecified)	SKBR3 24h inh 42.8
C/C=C1\C(=O)CC2C3CCC4=CC(=O)CC[C@]4(C)C3CC[C@]12C (stereo partly specified)	none (no result: HER2 expr 66K, SKBR3 24h inh, Cdc25B block, DUSP1 inh)
CCCn1nnc(NC(=O)COc2ccccc2Cl)n1	none
O=c1[nH]c2cc(C(F)(F)F)ccc2n1-c1cc(C(F)(F)F)ccc1O	Hsp90 inh 58.9 (no result: HER2 expr 66K, SKBR3 24h inh, Cdc25B block, DUSP1 inh)
O=C(CN1C(=O)c2ccccc2S1(=O)=O)N1CCN(Cc2ccc3c(c2)OCO3)CC1	SKBR3 24h inh 39.7
O=C1CC(Cc2ccc(Cl)cc2)C(=O)N1c1ccccn1 (stereo unspecified)	none
CCOC(=O)C1=C(N)OC2=C(C(=O)CC(C)(C)C2)C1c1ccco1 (stereo unspecified)	none
OCC1NC[C@@H](O)C(O)[C@@H]1O (stereo partly specified)	none (no result: HER2 expr 66K, SKBR3 24h inh, Cdc25B block, DUSP1 inh)
NC(N)=[N+]1CCc2ccccc2C1	none (no result: HER2 expr 66K, SKBR3 24h inh, Cdc25B block, DUSP1 inh)
CCn1nnc(NC(=O)COc2cc(C)ccc2C(C)C)n1	Hsp90 inh 72
O=C1NCCCc2c1oc1ccc(O)cc21	Cdc25B block 50
Cc1cc(N2CCN(C3CCCC3)CC2)n2nc(C)c(-c3ccccc3)c2n1	none
CCOc1ccc(C2c3c(oc4ccccc4c3=O)C(=O)N2c2ccccn2)cc1OC (stereo unspecified)	none (no result: SKBR3 24h inh)
CC1CCN(c2ccc(C(=O)O)cc2N)CC1	SKBR3 24h inh 43.4
C/C=C(\C)CN1CCc2cc(OC)c(OC)cc2C1	none (no result: SKBR3 24h inh)
O=C1CC(N2CCN(CCc3ccccn3)CC2)C(=O)N1c1ccc(Cl)cc1 (stereo unspecified)	Cdc25B block 58.5 (no result: SKBR3 24h inh)
COc1ccc(CCNC(=O)CSc2nc(N)c(C#N)c(-c3cccs3)c2C#N)cc1OC	HER2 expr 66K 1.8
CCOc1ccc(S(=O)(=O)Nc2cccc(Cl)c2)cc1	none
Cc1ccc(-n2c(C)cc(C(=O)OCC(=O)N(CC(C)C)C3CCS(=O)(=O)C3)c2C)cc1 (stereo unspecified)	none (no result: SKBR3 24h inh)
O=C(NCc1cccs1)C1CCN(c2nc3ccccc3o2)CC1	none (no result: SKBR3 24h inh)
Cc1cc(-c2nnc3n2N=C(c2ccc(-c4ccccc4)cc2)CS3)n[nH]1	HER2 expr 66K -20.7
Cc1ccc(C)c(-n2nnnc2Sc2nnnn2-c2ccccc2)c1	HER2 expr 66K -11 (no result: SKBR3 24h inh)
CCOCCCNC(=O)C(NC(=O)c1ccc2c(c1)OCO2)c1ccc(OC)cc1 (stereo unspecified)	none (no result: Hsp90 inh)
CCN1CCN(S(=O)(=O)c2cc(C)c(OC)cc2C)CC1	none
Cc1ccc(S(=O)(=O)NCCSc2nnnn2-c2cc(C)ccc2C)cc1	none
Nc1c(C(=O)Nc2ccccc2)sc2nc(-c3ccco3)ccc12	HER2 expr 66K -5.4
O=C(CN1CCN(Cc2ccccc2)CC1)N1CCCc2c1c(=O)oc1ccc(O)cc21	none
CCN(CC)c1ccc2cc(-c3nc4ccccc4[nH]3)c(=O)oc2c1	SKBR3 24h inh 41.5
O=S1(=O)C=C(Sc2nc3ccccc3s2)c2ccccc21	HER2 expr 66K -18.5, SKBR3 24h inh 21.7
O=C(Nc1ccc(Cl)cc1)Nc1ccc2c(c1)N1CCN=C1S2	HER2 expr 66K -8.2
O=C(O)CN1C(=O)CC(Cc2ccc(Cl)cc2)C1=O (stereo unspecified)	HER2 expr 66K -19.7
COc1ccc(C)cc1NC(=O)C1CCCN(S(=O)(=O)c2c(C)noc2/C=C/N(C)C)C1 (stereo unspecified)	none (no result: SKBR3 24h inh)
COc1ccc(N(Cc2cc(=O)[nH]c3ccccc23)C(=O)c2ccco2)cc1	SKBR3 24h inh 44
Cn1c(Cl)cnc1C1CC(=O)c2cc(Cl)ccc2O1 (stereo unspecified)	HER2 expr 66K -15
CNC(=O)C1CCCN1S(=O)(=O)c1ccc(OC)cc1 (stereo unspecified)	none
COc1ccc(CC(=O)Nc2ccc(-c3noc(-c4cc(OC)c(OC)c(OC)c4)n3)cc2)cc1	none (no result: SKBR3 24h inh)
